The structures appear in SMILES notation. Screen size: about 1,300 compounds; about 460 (35%) were called active. About 39% were inconclusive and are not listed. Some of the results follow. Values without a mark were called inactive. The call rests on the fitted dose curve; in most records, active means well fitted inhibition curve with a large enough effect; inconclusive means small, poorly fitted or top-dose-only effect; inactive means flat fitted curve, though single readings scatter.

Experimental findings from PubChem BioAssay AID720540 (National Center for Advancing Translational Sciences (NCATS), 2013) are described below.
Potency means the concentration at half of the fitted maximal effect.

Sequence of Protein phosphatase EYA2 (Homo sapiens) (O00167 whole entry, looked up): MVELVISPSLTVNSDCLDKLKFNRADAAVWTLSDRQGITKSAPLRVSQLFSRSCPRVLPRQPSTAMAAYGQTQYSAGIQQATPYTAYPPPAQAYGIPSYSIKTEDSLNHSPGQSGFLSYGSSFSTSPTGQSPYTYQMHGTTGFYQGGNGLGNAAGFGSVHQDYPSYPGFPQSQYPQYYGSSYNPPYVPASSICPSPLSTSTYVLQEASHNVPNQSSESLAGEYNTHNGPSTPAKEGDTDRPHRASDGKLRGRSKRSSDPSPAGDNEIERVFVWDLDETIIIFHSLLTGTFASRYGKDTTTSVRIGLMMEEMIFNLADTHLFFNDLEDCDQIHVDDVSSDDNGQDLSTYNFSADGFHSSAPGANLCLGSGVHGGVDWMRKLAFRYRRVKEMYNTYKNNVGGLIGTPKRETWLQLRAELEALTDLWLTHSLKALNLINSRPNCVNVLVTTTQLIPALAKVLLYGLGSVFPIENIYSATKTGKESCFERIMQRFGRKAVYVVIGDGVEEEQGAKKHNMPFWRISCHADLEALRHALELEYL

For this assay, the target named is Protein phosphatase EYA2 (Homo sapiens) (UniProt O00167). Briefly: qHTS for Inhibitors of the Phosphatase Activity of Eya2: Confirmatory Assay for Cherry-picked Compounds. Further: nearly all actives have a fitted effect of over 65% in size.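 On activity change, negative = inhibition: 0% = DMSO wells and -100% = EGTA control giving full inhibition.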 The conditions noted are these: purified EYA2 phosphatase activity, qHTS confirmation; series mostly up to 46.1 µM; activity change, negative = inhibition: at the top concentration. An outline of the steps:
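Eya2 (0.2 uM working solution) preincubated 10 min at room temperature with compound in pH 7.5 HEPES buffer with MgCl2, BSA, DTT. OMFP added (50 uM working solution), 10 min more; fluorescence 485/525 nm, normalized to EGTA and DMSO.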
Background: In qHTS, concentration-response curves come from the screen itself.
For `N/C(=N\OC(=O)c1ccc2ccccc2c1)c1ccncc1`, the “activity change, negative = inhibition” value is -24.1%.

As to `O=S(=O)(NCCSCc1ccc(Cl)c(Cl)c1)c1ccc2c(c1)OCCO2`, the “activity change, negative = inhibition” value was -18.2%.

As to `Cc1cc(C)n2nc(C(=O)NC3CCCc4ccccc43)nc2n1` (stereo not drawn), the “activity change, negative = inhibition” value was -9.93%.

Take `CCOc1ccc(C2C3=C(Nc4nc(N)[nH]c(=O)c42)c2ccccc2C3=O)cc1` (stereo not drawn): the Potency is 2.69 µM (active).

Regarding `Cc1cc(C)nc(-n2nc(C)cc2NC(=O)c2cc3ccccc3oc2=O)n1`, the Potency is 5.36 µM (active).

In the case of `CN1/C(=C\C(=S)NC(=O)c2ccccc2Cl)C(C)(C)c2ccccc21`, the Potency was 16.9 µM (active).

In the case of `Cc1cccc(C)c1OCc1cc(C(=O)N2CCN(c3ccccc3)CC2C)no1` (stereo not drawn), the “activity change, negative = inhibition” value was -11.7%.

Consider `COc1ccc(-n2c(SCC(=O)Nc3cc(C(=O)O)ccc3C)nc3ccccc3c2=O)cc1Cl`, for which the Potency is 8.49 µM (active).

Consider `O=C(NCc1ccccc1)c1ccc2nc(-c3ccco3)c(-c3ccco3)nc2c1`, for which the Potency was 8.49 µM (active).

In the case of `CCOC(=O)c1sc(NC(=O)CSc2nc(O)c(Cc3ccccc3)c(=O)[nH]2)nc1C`, the Potency is 19 µM (active).

For `Cc1cccn2c(=O)c3cc(S(=O)(=O)c4ccc(F)cc4)c(=N)n(Cc4ccco4)c3nc12`, the “activity change, negative = inhibition” value is -12.7%.

In the case of `N#Cc1ccc(CSc2nnc(-c3c[nH]c4ccccc34)n2-c2ccccc2)cc1`, the “activity change, negative = inhibition” value was -25.4%.

Take `CCCCC(Sc1ccc2nnc(-c3ccccn3)n2n1)C(=O)O` (stereo not drawn): the Potency was 16.9 µM (active).

Regarding `O=S(=O)(O)c1ccc(O)c2cc(Nc3ccccc3)ccc12`, the Potency is 7.57 µM (active).

Turning to `O=C(O)c1cc(N2N=C(C(F)(F)F)/C(=C/C=C/c3ccco3)C2=O)ccc1Cl`, the Potency was 1.51 µM (active).

Consider `Cc1cnc(C(=O)Nc2ccccc2-c2ccc(C)o2)cn1`, for which the “activity change, negative = inhibition” value was -7.17%.

On to `O=C(/C=C/c1ccccc1)Oc1ccc(C(=S)N2CCOCC2)cc1`, for which the Potency was 1.51 µM (active).

Consider `O=c1cc2ncc(-n3cc([N+](=O)[O-])cn3)cn2[nH]1`, for which the “activity change, negative = inhibition” value was -10.2%.

`CCC(=O)NC(c1cccs1)c1cc(Cl)c2cccnc2c1O` (stereo not drawn): the Potency was 1.51 µM (active).

With `C1=Cc2ccccc2/C1=C\c1cc2c3c(c1)CCCN3CCC2`, the Potency is 7.57 µM (active).

Regarding `CCN(CC)c1ccc(NC(=O)c2ccc3c(c2)c(C)c(C)n3C)cc1`, the Potency was 13.5 µM (active).

`COC(=O)c1c(C)[nH]c(C(=O)C(C)OC(=O)C2CC(=O)N(c3ccc(C)cc3)C2)c1C` (stereo not drawn): the “activity change, negative = inhibition” value was -26%.

In the case of `CC(C(=O)c1ccc(Br)cc1)[n+]1cccc2ccccc21` (stereo not drawn), the “activity change, negative = inhibition” value is 24.3%.

On to `CC(C)C(=O)NC(c1ccc(Cl)cc1Cl)c1ccc2cccnc2c1O` (stereo not drawn), for which the Potency is 5.36 µM (active).

With `Cc1ccc(C(=O)ON=C2CCN(c3ccc([N+](=O)[O-])cc3)CC2)cc1`, the “activity change, negative = inhibition” value was -23.5%.

Turning to `Cc1c(CCO)c(=O)n(-c2ccccc2)n1S(=O)(=O)c1c(Cl)cc(Cl)cc1Cl`, the Potency is 3.01 µM (active).

With `COc1ccccc1/C=C/C=N/N1CCN(Cc2cccc3ccccc23)CC1`, the Potency was 8.49 µM (active).

For the compound `COc1ccc(NC(=O)COc2cccc3c2CCN(C)C3=O)c(OC)c1`, the Potency was 12 µM (active).

Take `CC1=C(/C=C/C(C)=C/C=C/C(C)=C/C(=O)Nc2ccc(O)cc2)C(C)(C)CCC1`: the “activity change, negative = inhibition” value was -26%.

On to `CNc1c(Br)cc(C(O)C2=CCc3ccccc32)cc1Br` (stereo not drawn), for which the “activity change, negative = inhibition” value was -3.84%.

`O=C(Cc1cccs1)Nc1ccc2c(c1)C(=O)OC2`: the “activity change, negative = inhibition” value was -9.15%.

As for `OC(c1ccc(Cl)cc1)c1nccc2ccccc12` (stereo not drawn), the “activity change, negative = inhibition” value was -9.24%.

On to `O=C1NC(=O)/C(=C\c2ccccc2OCc2cccc([N+](=O)[O-])c2)N1`, for which the “activity change, negative = inhibition” value is -27.6%.

Turning to `COc1cc([C@H]2Oc3cc([C@H]4Oc5cc(O)cc(O)c5C(=O)[C@@H]4O)ccc3O[C@@H]2CO)ccc1O`, the “activity change, negative = inhibition” value is -19.7%.

Take `O=C(O)c1ccccc1NC(c1ccccc1)c1ccc2cccnc2c1O` (stereo not drawn): the Potency is 3.38 µM (active).

Regarding `COC(=O)c1ccc(NC(=O)c2ccc3c(c2)C(=O)N(Cc2cccnc2)C3=O)cc1`, the “activity change, negative = inhibition” value was -19.5%.

With `Cc1nc(-n2[nH]c3c(c2=O)CCCC3)[nH]c(=O)c1Cc1ccccc1`, the Potency was 19 µM (active).

For `Cc1ccc(CNC(=O)c2ccc(-n3cccc3)cc2)cc1`, the “activity change, negative = inhibition” value was -19.7%.

Regarding `COc1ccc(Oc2nc(-c3ccccn3)ncc2OC)cc1`, the Potency is 19 µM (active).

As to `O=C(Nc1ccccc1)C(Cl)C(=O)c1ccccc1` (stereo not drawn), the “activity change, negative = inhibition” value is -13.8%.

`O=C(O)c1ccc(-c2ccc(/C=c3/sc4nc5ccccc5n4c3=O)o2)cc1Cl`: the Potency was 5.36 µM (active).

For `O=C(Nc1nc2ccc(F)cc2s1)C1=NN(c2ccccc2)C(=O)CC1`, the “activity change, negative = inhibition” value is -12.7%.

For `COc1ccc(NC(=O)c2[nH]c(C)c(C(C)=O)c2C)cc1Cl`, the “activity change, negative = inhibition” value is -25.3%.

On to `CCOc1cc(/C=C2/NC(=O)NC2=O)cc(Br)c1OCc1ccc(C(=O)O)cc1`, for which the Potency is 21.3 µM (active).

With `O=S(=O)(c1ccc(Cl)s1)N1CCc2ccccc2C1`, the “activity change, negative = inhibition” value was 43.7%.

Regarding `CC(C)c1ccc2oc(-c3ccc(NC(=O)c4ncn[nH]4)cc3)nc2c1`, the Potency was 16.9 µM (active).

With `O=S(=O)(c1cc(O)ccc1O)c1cccc2c(S(=O)(=O)c3cc(O)ccc3O)cccc12`, the Potency is 15.1 µM (active).

As for `CCOc1ccc(Br)cc1S(=O)(=O)NC1CC(C)(C)NC(C)(C)C1`, the “activity change, negative = inhibition” value was -5.16%.
